Consider 87 compounds from paper PMC4336329 (PLoS ONE, 2015).

Among all 310,000 compounds or so, about 2,200 (0.71%) showed an effect of 50% or more. The effect is printed as a negative number. Many of the other results were omitted from the sample, so strong results are more common in it than they were.

For the experiment, the target named is human ether-à-go-go-related gene (hERG) potassium channel (human, UniProt Q12809). The experiment in a line: primary screen, population patch clamp on CHO cells stably expressing hERG; higher = less effect of the substance.
Chain of human ether-à-go-go-related gene (hERG) potassium channel (Q12809 whole entry, looked up): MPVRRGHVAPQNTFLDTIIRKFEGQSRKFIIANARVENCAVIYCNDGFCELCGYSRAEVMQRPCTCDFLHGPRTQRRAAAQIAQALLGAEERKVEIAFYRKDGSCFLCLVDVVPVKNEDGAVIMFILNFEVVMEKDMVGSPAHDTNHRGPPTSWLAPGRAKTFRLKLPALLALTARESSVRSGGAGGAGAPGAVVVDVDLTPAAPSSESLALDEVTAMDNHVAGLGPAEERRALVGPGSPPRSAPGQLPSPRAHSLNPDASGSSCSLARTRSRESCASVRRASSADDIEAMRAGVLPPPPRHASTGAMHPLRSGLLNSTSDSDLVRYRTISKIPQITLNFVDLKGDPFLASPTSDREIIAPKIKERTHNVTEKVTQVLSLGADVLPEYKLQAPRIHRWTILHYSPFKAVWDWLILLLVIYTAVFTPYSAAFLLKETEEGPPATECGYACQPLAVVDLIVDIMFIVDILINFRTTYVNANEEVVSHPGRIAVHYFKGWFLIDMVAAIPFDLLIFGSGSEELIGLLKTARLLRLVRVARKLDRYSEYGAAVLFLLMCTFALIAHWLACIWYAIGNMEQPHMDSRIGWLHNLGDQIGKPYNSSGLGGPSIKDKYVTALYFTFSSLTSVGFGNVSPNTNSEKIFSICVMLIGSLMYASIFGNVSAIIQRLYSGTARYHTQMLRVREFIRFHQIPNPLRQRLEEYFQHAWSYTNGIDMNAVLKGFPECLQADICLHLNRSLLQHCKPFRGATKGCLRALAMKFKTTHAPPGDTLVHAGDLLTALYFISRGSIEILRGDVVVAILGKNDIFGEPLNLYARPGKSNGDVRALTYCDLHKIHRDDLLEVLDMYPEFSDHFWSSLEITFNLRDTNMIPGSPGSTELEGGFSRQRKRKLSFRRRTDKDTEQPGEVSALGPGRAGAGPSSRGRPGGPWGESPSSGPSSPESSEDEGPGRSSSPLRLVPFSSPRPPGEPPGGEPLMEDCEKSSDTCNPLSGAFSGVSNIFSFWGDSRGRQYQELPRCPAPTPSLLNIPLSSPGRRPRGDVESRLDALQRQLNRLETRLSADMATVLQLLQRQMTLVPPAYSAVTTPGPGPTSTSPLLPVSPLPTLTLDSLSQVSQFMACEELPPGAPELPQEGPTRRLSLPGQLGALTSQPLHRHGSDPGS
`O=C(CNC(=O)C12CC3CC(CC(C3)C1)C2)NC1=NCCS1`: the “hERG current change (%, negative = inhibition) at 1uM” value was determined as 12.3%. For the compound `Cc1cc(C)n(-c2nc(Nc3ccccc3)nc(-n3nc(C)cc3C)n2)n1`, the “hERG current change (%, negative = inhibition) at 1uM” value was determined as 12.1%. Turning to `O=C1OC(c2ccccc2)c2ccccc21` (stereo not drawn), the “hERG current change (%, negative = inhibition) at 1uM” value is on record as 9.85%. As for `O=C(Cn1cc(/C=C\[N+](=O)[O-])c2ccccc21)Nc1ccccc1`, the “hERG current change (%, negative = inhibition) at 1uM” value was found to be 8.45%. Regarding `CCN(CC)c1ccc(NC(=O)CN2CCN(CC(=O)Nc3ccc(OC)cc3)CC2)cc1`, the “hERG current change (%, negative = inhibition) at 1uM” value was -59.5%.

`Cl.O=C(NCCN1CCCC1)c1ccc(Cl)cc1Cl`: the “hERG current change (%, negative = inhibition) at 1uM” value is on record as 16.6%. In the case of `CCCCCCCN1C(Nc2ccccc2)=NC[C@@H]1Cc1ccccc1` it was -79.6%; in that of `CCN(c1ccccc1)S(=O)(=O)c1ccc(F)cc1`, 8.48%. Consider `Cc1ccccc1NC(=O)N1CCC(C(=O)c2ccc(F)cc2)CC1`, for which the “hERG current change (%, negative = inhibition) at 1uM” value is recorded as 17.6%. In the case of `CN1C(=O)/C(=N/OC(=O)c2ccccc2)c2ccccc21`, the “hERG current change (%, negative = inhibition) at 1uM” value was -4.57%. The same measure for `Cc1cc(C)nc(N2CCC(C(=O)NC3CCCCCC3)CC2)n1`: 0.0346%. For `O=C(c1ccc2c(c1)OCO2)C1CCCN(Cc2ccc3cccc(F)c3n2)C1` (stereo not drawn), the “hERG current change (%, negative = inhibition) at 1uM” value is given as -81.5%. For `COC(=O)CSc1ccc(C#N)c(SCC(=O)OC)c1`, the “hERG current change (%, negative = inhibition) at 1uM” value was 12.6%.

In the case of `Cc1nc2ccccn2c1CN(C)C(=O)C1CCC(=O)N(CCc2cccc(F)c2)C1` (stereo not drawn), the “hERG current change (%, negative = inhibition) at 1uM” value turned out to be -10.4%.

Take `Cc1ccc(NC(=O)/C=C/c2ccc([N+](=O)[O-])s2)cc1`: the “hERG current change (%, negative = inhibition) at 1uM” value is 13.2%. As to `CN(C)C=NC(=O)/C(C#N)=C1\CCc2ccccc2N1`, the “hERG current change (%, negative = inhibition) at 1uM” value is recorded as 0.195%.

As for `CCC(C)NC(=S)Nc1ccccc1OC` (stereo not drawn), the “hERG current change (%, negative = inhibition) at 1uM” value came to 1.64%.

For `O=C(NCc1cccnc1)c1ccc(Cl)cc1[N+](=O)[O-]`, the “hERG current change (%, negative = inhibition) at 1uM” value amounted to 7.05%. Regarding `CCOCCCn1c(=NC(=O)c2cccs2)c(C#N)cc2c(=O)n3cccc(C)c3nc21`, the “hERG current change (%, negative = inhibition) at 1uM” value is -53.9%. The same measure for `CCCCC(=O)Nc1ccc2c(c1)nc(CN1CCN(C(=O)OCC)CC1)n2C`: 13.1%.

In the case of `Cc1ccc(Cl)cc1S(=O)(=O)N1CCC(C(=O)NC2CCN(Cc3ccccc3)CC2)CC1`, the “hERG current change (%, negative = inhibition) at 1uM” value is on record as -66.1%. Consider `COc1cc(NS(=O)(=O)c2ccc(NC(=O)COc3ccccc3Cl)cc2)nc(OC)n1`, for which the “hERG current change (%, negative = inhibition) at 1uM” value is listed as 4.62%. In the case of `COc1cccc(CNC(=O)CCC2CCCN(c3cc(C)nc(N)n3)C2)c1` (stereo not drawn) it was -18.3%; in that of `Cl.O=C(CN1CCN(C2CCCCC2)CC1)Nc1cccc2ccccc12`, 4.28%; in that of `COc1cc(C(=O)Nc2cccc(-c3nc4cc(C)ccc4o3)c2)cc(OC)c1OC`, 10.6%.

Turning to `O=C(NCc1ccc(C(=O)N2CCC3(CC2)OCCO3)cc1)c1ccc2c(c1)OCO2`, the “hERG current change (%, negative = inhibition) at 1uM” value came to 5.42%. On to `CSCc1nnc2n1-c1ccc(Cl)cc1C(c1ccccc1)=NC2`, for which the “hERG current change (%, negative = inhibition) at 1uM” value turned out to be 4.89%. In the case of `COc1cc(CNC(=O)CCCC/C=C/C(C)C)ccc1O` it was 11.8%; in that of `Cc1ccc(OCCNC(=O)CNC(=O)c2ccc(C)c(C)c2)cc1`, 4.24%; in that of `COc1ccc(CCNC(=O)c2cc3c(=O)n4ccccc4nc3n(CCCN3CCOCC3)c2=N)cc1`, -88.9%. In the case of `C=CCNC(=O)/C(=C\c1ccc([N+](=O)[O-])cc1)NC(C)=O` it was 8.68%; in that of `CC[C@]12CCCN3CCc4c(n(c5ccccc45)[C@](O)(C(=O)OC)C1)[C@@H]32`, -69.4%. For the compound `CC1(C)CC(NC(=O)Cc2ccc(Cl)cc2)CC(C)(C)N1`, the “hERG current change (%, negative = inhibition) at 1uM” value came to 16.7%. `COc1ccc(Nc2c3c(nc4ccccc24)CCCC3)cc1OC`: the “hERG current change (%, negative = inhibition) at 1uM” value was -78%. The same measure for `COc1cc(CN2CCN(CCCc3ccccc3)CC2CCO)cc(OC)c1` (stereo not drawn): -46.8%.

As to `CCOCCN1CCN(c2nnc3n2-c2ccc(Cl)cc2C(c2ccccc2Cl)=NC3)CC1.O=CO`, the “hERG current change (%, negative = inhibition) at 1uM” value is -57.6%. In the case of `COc1ccc(NC(=O)CN2CCC(C(N)=O)CC2)cc1`, the “hERG current change (%, negative = inhibition) at 1uM” value was found to be 2.62%. The same measure for `CN(CC1CCCN(CCc2ccc(Cl)cc2)C1)C(=O)C(=O)c1ccco1` (stereo not drawn): -72.5%. As to `CCc1nc(SCC(=O)NC2CC2)c2c(C)c(C)sc2n1`, the “hERG current change (%, negative = inhibition) at 1uM” value was -4.16%. The same measure for `Cc1cccc(OCC(=O)N2CCN(Cc3ccncc3)CC2)c1.O=C(O)C(=O)O`: 10.2%. In the case of `C=CCN1C=C2C(=O)C(C)(OC(=O)CCC(=O)OC)C(=O)C(Br)=C2C=C1c1ccc(OC)cc1` (stereo not drawn) it was 7.67%; in that of `COc1ccccc1NC(=O)CN1CCN(CC(=O)Nc2ccc(OC)c(OC)c2)CC1`, 12%; in that of `COc1cc(OC)cc(-c2nnc(Nc3nc4c(F)cccc4s3)o2)c1`, 6.96%. As for `COc1cccc(C(=O)N2CCN(CCCc3ccccc3)CC2)c1OC.O=C(O)C(=O)O`, the “hERG current change (%, negative = inhibition) at 1uM” value worked out at -4.87%.

Consider `COc1ccc(OCC(=O)NCCCNC(=O)COc2ccc(OC)cc2)cc1`, for which the “hERG current change (%, negative = inhibition) at 1uM” value is 4.68%.

`COc1ccc(F)cc1CN1CCN(CC(=O)Nc2ccccc2C(=O)NC2CC2)CC1`: the “hERG current change (%, negative = inhibition) at 1uM” value is -88.8%. The same measure for `CC(=O)NNS(=O)(=O)c1ccc(-c2cc(C(F)(F)F)n(C)n2)s1`: 2.67%; for `CC1CCCCC1NC(=O)CN1CCC(NC(=O)c2ccc([N+](=O)[O-])cc2)CC1` (stereo not drawn): 12.1%; for `CCCCOC(=O)c1nc(Cl)c(Cl)c(N)c1Cl`: 12%. The same measure for `CCOc1cc(/C=C2\C(=O)ON=C2c2ccccc2)cc(Br)c1O`: 10.4%; for `CCOc1ccc(C(=O)NCC(=O)N2CCN(C/C=C/c3ccccc3)CC2)cc1OCC`: -1.35%; for `CCOc1ccc(NC(=O)CCNC(=O)Cn2cnc3ccccc3c2=O)cc1`: 18.9%.

In the case of `Cc1cccc(NS(=O)(=O)c2cccs2)n1`, the “hERG current change (%, negative = inhibition) at 1uM” value is 17.6%. The same measure for `O=C(N/N=C/c1cc(Br)c(O)c(Br)c1)c1cccnc1`: 18.5%; for `CCc1cccc(CC)c1NC(=O)CN1C2CCCC1CC(NC(=O)Nc1cccc(OC)c1)C2` (stereo not drawn): 9.12%. With `CCOC(=O)C1CCCN(C(=O)c2cc(-c3ccc(C)cc3)on2)C1` (stereo not drawn), the “hERG current change (%, negative = inhibition) at 1uM” value is -59.7%. `CCN1CCN(c2cc(C)c3cc(NC(=S)N(C)Cc4ccccc4)ccc3n2)CC1`: the “hERG current change (%, negative = inhibition) at 1uM” value is listed as -56.7%. Turning to `CC(C)=CCN1CCC(n2nccc2NC(=O)c2ccccc2Cl)CC1`, the “hERG current change (%, negative = inhibition) at 1uM” value was found to be -43%. In the case of `Cc1cccc(NC(=O)CNC(=O)COc2ccc(C(=O)c3ccc(F)cc3)cc2)c1C` it was 1.92%; in that of `CCN(CC)Cc1cc(NC2=NS(=O)(=O)c3ccccc32)ccc1OC(=O)C(C)C.Cl`, 5.53%; in that of `Cc1ccc2c(c1)NC(=O)C(CC(=O)NCCCN1CCCC1)O2` (stereo not drawn), 12.4%. The same measure for `CC(=O)N1CCN(CC(=O)Nc2ccccc2Sc2ccc(Cl)cc2)CC1`: -58.3%; for `C/C(CC(=O)Nc1ccc(F)cc1)=N\NC(=O)Cc1csc(N)n1`: 16.1%; for `Cc1ccc(NC(=O)CSc2ccc3nnc(-c4ccccn4)n3n2)cc1`: 5.84%. On to `COc1ccc(/C=C(\NC(=O)c2ccc(C)cc2)C(=O)NCCCN2CCOCC2)cc1OC`, for which the “hERG current change (%, negative = inhibition) at 1uM” value came to 14.1%. As to `O=[N+]([O-])c1ccc(C2=CSC3=NCCN23)cc1`, the “hERG current change (%, negative = inhibition) at 1uM” value is on record as -0.955%. Turning to `COc1cccc(/C=C/C(=O)Nc2ccc3c(c2)OCCO3)c1OC`, the “hERG current change (%, negative = inhibition) at 1uM” value came out at 15.5%. The same measure for `CN(C)S(=O)(=O)N1CCC(Oc2cccc(C(=O)NC3CCCCC3)c2)CC1`: 2.87%; for `CCn1c(C)[n+](CC)c2ccc(C(=O)N(C)c3ccccc3)cc21.[I-]`: 25.5%. As to `COc1ccc(-c2cc(=[NH+]c3ccccc3)c3cc(C)ccc3o2)cc1.[O-][Cl+3]([O-])([O-])[O-]`, the “hERG current change (%, negative = inhibition) at 1uM” value was 14%. As to `Cc1cc(C)c(S(=O)(=O)N2CCOC2CNC(=O)C(=O)NCCCN2CCCC2=O)c(C)c1` (stereo not drawn), the “hERG current change (%, negative = inhibition) at 1uM” value amounted to 7.05%. In the case of `CCOC(=O)N1CCN(C(=O)c2cc(-c3ccc(F)cc3)[nH]c2C)CC1`, the “hERG current change (%, negative = inhibition) at 1uM” value is given as -54.1%. In the case of `Cc1cc(C(=O)N2CCCC(N3CCN(c4cccc(Cl)c4)CC3)C2)no1` (stereo not drawn) it was 10.5%. For `COc1ccc(-c2[nH]ncc2CN(C)CCCN2CCOCC2)cc1F`, the “hERG current change (%, negative = inhibition) at 1uM” value is on record as 12%.

As for `COC(=O)Nc1c(C(=O)OC)cc(OC)c(OC)c1OC`, the “hERG current change (%, negative = inhibition) at 1uM” value was 6.05%. The same measure for `CCOc1ccc2nc(C)cc(Nc3ccc(N4CCOCC4)cc3)c2c1.Cl`: -60.6%; for `Cc1nc2ccccc2nc1CN1CCN(Cc2ccc(F)c(F)c2)C(CCO)C1` (stereo not drawn): -6.36%; for `COCCNC(=O)c1cccc(OC2CCN(Cc3ccc(F)c(OC)c3)CC2)c1`: 4.26%. As to `O=C(NCCc1ccccc1)c1ccc(Cl)nc1`, the “hERG current change (%, negative = inhibition) at 1uM” value is reported as 18%. On to `O=C(NCC1CCCO1)c1cccc2ccccc12` (stereo not drawn), for which the “hERG current change (%, negative = inhibition) at 1uM” value came out at 17.8%. In the case of `CN1C2C=C(N(CCc3c[nH]c4ccccc34)C(=O)c3ccc(Cl)cc3)CC1CC2.Cl` (stereo not drawn) it was -41.4%; in that of `C=CCNC(=O)c1ccccc1NC(=O)C1CCN(S(=O)(=O)c2ccc(SC)cc2)CC1`, -56.8%.

`O=C(NCCCN1CCCC1=O)c1cccc(NS(=O)(=O)c2ccccc2)c1`: the “hERG current change (%, negative = inhibition) at 1uM” value was 13.4%.

Regarding `COc1ccc(C(=O)Nc2cccc(-c3ccc4nncn4n3)c2)cc1`, the “hERG current change (%, negative = inhibition) at 1uM” value was determined as 7.11%. Regarding `Cc1cc(SCC(=O)N/N=C/c2ccc(O)cc2O)c(C)cc1Br`, the “hERG current change (%, negative = inhibition) at 1uM” value was determined as 8.67%. Regarding `CC(=O)Nc1ccc(OCC(O)CN2C(C)CCCC2C)cc1.Cl` (stereo not drawn), the “hERG current change (%, negative = inhibition) at 1uM” value is listed as 15.2%. In the case of `CCOC(=O)C(OC(=O)c1sc(=S)n(C)c1C)C(C)=O` (stereo not drawn) it was 18%.
